Legend:
Assay in all cases: DAPPL (digital affinity profiling via proximity ligation, sequencing); 10 mM Tris-HCl pH 7.5, 50 mM NaCl, 1 mM DTT, 4% glycerol, room temperature, 30 min; GST-TFs on glutathione beads, 16-mer random dsDNA library, 0.1% formaldehyde crosslink after washing; high values mean tight binding
[1] = target: T1, FEV (Homo sapiens, UniProt Q99581 1-238); conditions: protein: recombinant; tags: N-terminal GST; dsDNA, one strand shown
T1 sequence: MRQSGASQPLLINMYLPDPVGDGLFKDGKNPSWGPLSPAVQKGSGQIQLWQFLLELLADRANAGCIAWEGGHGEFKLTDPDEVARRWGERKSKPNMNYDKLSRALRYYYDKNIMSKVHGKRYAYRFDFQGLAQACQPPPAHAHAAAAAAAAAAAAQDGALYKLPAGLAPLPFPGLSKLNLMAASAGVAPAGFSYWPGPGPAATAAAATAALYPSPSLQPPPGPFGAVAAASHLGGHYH
How it was run: (§1)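 Pools of DNA-barcoded human transcription factors, expressed in yeast as GST fusions on glutathione beads and combined with a tag-only sample, were incubated with 200 nmole of a 16-mer random double-stranded DNA library. Incubation took 30 min at room temperature in Tris/NaCl/DTT/glycerol buffer and was followed by washing, 0.1% formaldehyde crosslinking, proximity ligation (BsaI/T4 ligase, 1 h, 37 °C), PCR amplification and sequencing on an Illumina NextSeq500. Binding signal is the ratio of a hexamer's read frequency for a factor to its frequency for the tag-only sample.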

[2] = target: ETV5 (Homo sapiens, UniProt P41161 1-510); conditions: protein: recombinant; tags: N-terminal GST; dsDNA, one strand shown
ETV5, sequence (P41161 whole entry): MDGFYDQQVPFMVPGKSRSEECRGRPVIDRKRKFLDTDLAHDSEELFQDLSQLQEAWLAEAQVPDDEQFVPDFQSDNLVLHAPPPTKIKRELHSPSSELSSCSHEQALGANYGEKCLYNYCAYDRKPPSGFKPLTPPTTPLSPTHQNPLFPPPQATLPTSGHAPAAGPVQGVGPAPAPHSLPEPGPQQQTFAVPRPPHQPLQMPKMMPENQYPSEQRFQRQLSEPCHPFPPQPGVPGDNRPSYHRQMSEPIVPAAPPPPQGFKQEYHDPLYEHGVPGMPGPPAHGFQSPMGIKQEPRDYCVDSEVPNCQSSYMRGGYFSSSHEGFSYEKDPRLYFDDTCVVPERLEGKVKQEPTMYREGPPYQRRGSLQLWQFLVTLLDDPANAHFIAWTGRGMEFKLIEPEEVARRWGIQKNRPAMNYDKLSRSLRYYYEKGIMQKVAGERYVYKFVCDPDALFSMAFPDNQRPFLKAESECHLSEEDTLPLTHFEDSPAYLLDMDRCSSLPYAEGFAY
How it was run: as §1

[3] = target: HSF1 (Homo sapiens, UniProt Q00613 1-529); conditions: protein: recombinant; tags: N-terminal GST; chain copies: 3; dsDNA, one strand shown
HSF1, sequence (Q00613 whole entry): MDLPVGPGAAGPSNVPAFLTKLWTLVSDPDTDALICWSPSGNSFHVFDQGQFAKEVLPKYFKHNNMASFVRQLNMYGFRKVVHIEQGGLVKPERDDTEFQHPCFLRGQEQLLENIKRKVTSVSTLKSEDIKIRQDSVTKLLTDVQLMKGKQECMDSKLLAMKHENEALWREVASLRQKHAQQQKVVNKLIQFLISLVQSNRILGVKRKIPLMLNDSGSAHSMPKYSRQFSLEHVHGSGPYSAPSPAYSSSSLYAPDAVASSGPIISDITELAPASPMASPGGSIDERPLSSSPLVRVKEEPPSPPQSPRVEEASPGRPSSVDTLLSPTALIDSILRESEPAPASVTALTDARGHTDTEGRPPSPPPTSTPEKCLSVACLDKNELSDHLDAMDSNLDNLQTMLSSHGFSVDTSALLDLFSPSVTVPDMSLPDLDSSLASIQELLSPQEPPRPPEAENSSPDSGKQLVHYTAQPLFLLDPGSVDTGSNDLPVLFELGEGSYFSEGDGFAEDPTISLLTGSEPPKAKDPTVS
How it was run: as §1

[4] = target: T2, SPIC (Homo sapiens, UniProt Q8N5J4 1-248); conditions: protein: recombinant; tags: N-terminal GST; dsDNA, one strand shown
T2 sequence: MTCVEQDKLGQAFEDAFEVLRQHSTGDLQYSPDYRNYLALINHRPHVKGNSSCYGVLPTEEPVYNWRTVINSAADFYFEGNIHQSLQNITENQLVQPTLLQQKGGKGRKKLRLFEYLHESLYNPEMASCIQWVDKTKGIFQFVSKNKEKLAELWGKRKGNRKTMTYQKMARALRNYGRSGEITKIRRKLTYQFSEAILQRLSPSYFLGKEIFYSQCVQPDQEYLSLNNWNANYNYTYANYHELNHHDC
How it was run: as §1

[5] = target: ELF4 (Homo sapiens, UniProt Q99607 1-663); conditions: protein: recombinant; tags: N-terminal GST; dsDNA, one strand shown
ELF4, sequence (Q99607 whole entry): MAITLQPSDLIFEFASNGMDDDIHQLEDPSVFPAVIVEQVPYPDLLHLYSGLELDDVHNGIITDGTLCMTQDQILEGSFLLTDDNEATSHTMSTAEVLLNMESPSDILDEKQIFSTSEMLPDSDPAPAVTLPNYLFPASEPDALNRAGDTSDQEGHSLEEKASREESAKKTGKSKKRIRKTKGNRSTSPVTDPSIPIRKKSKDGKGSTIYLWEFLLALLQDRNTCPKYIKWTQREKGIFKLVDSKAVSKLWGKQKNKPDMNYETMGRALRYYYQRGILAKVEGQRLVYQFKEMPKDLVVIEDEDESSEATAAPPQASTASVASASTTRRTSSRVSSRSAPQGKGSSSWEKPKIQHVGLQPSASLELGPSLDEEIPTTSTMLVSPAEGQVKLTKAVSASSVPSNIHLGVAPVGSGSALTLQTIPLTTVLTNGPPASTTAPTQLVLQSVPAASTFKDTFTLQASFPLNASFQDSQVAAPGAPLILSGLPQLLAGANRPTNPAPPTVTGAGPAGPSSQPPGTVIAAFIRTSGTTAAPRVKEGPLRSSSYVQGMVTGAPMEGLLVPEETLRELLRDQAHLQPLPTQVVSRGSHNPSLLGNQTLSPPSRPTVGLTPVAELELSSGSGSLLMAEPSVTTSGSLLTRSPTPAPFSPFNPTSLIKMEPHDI
How it was run: as §1

[6] = target: T3, ELK4 (Homo sapiens, UniProt P28324-2 1-405); conditions: protein: recombinant; tags: N-terminal GST; dsDNA, one strand shown
T3 sequence: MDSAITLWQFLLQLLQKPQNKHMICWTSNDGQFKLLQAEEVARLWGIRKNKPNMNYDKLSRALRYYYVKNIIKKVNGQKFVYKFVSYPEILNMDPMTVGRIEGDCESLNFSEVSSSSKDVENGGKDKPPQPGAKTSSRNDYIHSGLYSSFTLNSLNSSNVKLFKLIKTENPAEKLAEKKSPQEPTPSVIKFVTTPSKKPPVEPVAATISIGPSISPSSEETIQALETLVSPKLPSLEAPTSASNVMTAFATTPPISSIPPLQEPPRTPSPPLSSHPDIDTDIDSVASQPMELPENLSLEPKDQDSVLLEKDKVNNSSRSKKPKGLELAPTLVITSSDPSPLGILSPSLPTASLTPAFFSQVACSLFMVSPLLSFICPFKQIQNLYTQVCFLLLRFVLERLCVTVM
How it was run: as §1

[7] = target: T4, ETV2 (Homo sapiens, UniProt O00321 1-342); conditions: protein: recombinant; tags: N-terminal GST; dsDNA, one strand shown
T4 sequence: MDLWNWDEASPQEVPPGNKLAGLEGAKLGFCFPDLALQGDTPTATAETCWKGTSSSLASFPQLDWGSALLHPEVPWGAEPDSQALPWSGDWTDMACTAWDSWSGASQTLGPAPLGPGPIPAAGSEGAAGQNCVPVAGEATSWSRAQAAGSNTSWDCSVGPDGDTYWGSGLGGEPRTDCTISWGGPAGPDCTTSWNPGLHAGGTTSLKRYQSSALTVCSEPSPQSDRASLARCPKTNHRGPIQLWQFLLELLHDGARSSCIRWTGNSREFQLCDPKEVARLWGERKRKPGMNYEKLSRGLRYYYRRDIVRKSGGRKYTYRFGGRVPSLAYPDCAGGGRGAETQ
How it was run: as §1

[8] = target: T5, ELF3 (Homo sapiens, UniProt P78545 1-371); conditions: protein: recombinant; tags: N-terminal GST; dsDNA, one strand shown
T5 sequence: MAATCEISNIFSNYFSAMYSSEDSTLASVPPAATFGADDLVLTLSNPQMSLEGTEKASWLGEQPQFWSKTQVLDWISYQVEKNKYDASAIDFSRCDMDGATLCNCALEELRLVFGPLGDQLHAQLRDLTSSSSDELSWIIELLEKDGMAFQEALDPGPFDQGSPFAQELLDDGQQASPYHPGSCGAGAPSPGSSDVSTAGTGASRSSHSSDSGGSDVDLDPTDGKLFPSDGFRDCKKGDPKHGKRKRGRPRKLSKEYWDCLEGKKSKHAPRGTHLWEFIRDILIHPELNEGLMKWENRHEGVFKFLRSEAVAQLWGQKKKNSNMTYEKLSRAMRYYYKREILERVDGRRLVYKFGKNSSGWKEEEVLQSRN
How it was run: as §1

[9] = target: CRX (Homo sapiens, UniProt O43186 1-299); conditions: protein: recombinant; tags: N-terminal GST; dsDNA, one strand shown
CRX, sequence (O43186 whole entry): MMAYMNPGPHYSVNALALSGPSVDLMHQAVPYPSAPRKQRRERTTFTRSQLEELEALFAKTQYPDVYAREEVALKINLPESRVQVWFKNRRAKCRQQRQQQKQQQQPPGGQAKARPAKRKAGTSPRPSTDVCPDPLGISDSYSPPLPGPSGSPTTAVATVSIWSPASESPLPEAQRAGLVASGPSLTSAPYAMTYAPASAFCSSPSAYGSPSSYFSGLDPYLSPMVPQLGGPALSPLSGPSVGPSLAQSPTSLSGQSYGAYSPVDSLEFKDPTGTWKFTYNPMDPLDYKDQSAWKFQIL
How it was run: as §1

[10] = target: ETV1 (Homo sapiens, UniProt P50549 1-477); conditions: protein: recombinant; tags: N-terminal GST; dsDNA, one strand shown
ETV1, sequence (P50549 whole entry): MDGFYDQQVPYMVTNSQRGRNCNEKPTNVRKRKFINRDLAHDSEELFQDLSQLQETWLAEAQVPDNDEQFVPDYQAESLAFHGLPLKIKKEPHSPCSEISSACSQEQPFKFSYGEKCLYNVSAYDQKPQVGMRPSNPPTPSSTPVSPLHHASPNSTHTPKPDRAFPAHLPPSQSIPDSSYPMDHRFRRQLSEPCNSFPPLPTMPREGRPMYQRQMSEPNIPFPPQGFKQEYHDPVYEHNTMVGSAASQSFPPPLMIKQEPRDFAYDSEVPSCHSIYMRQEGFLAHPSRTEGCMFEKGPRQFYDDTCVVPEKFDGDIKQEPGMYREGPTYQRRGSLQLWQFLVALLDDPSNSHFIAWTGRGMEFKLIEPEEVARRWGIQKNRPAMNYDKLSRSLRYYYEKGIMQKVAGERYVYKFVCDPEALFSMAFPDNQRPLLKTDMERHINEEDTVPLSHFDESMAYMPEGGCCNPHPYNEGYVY
How it was run: as §1

Sequence: TATACC
- binding signal [1]: 1.23 fold enrichment (6-mer frequency, TF over GST control)
- binding signal [2]: 1.09 fold enrichment (6-mer frequency, TF over GST control)
- binding signal [3]: 1.1 fold enrichment (6-mer frequency, TF over GST control)
- binding signal [4]: 1.14 fold enrichment (6-mer frequency, TF over GST control)
- binding signal [5]: 1.21 fold enrichment (6-mer frequency, TF over GST control)
- binding signal [6]: 1.22 fold enrichment (6-mer frequency, TF over GST control)
- binding signal [7]: 1.15 fold enrichment (6-mer frequency, TF over GST control)
- binding signal [8]: 1.12 fold enrichment (6-mer frequency, TF over GST control)
- binding signal [9]: 1.26 fold enrichment (6-mer frequency, TF over GST control)
- binding signal [10]: 1.31 fold enrichment (6-mer frequency, TF over GST control)
